Assay results from PubChem BioAssay AID687001 (Broad Institute, 2013).
Measured potencies and affinities stand elsewhere. Activity calls are given as the source filed them.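 Rule for the calls: active = signal-lowering compounds whose fitted half-maximal concentration is at or below twice the top tested dose in every run; inconclusive = runs disagree, flat 30 to 70% inhibition, or poor curve fit; inactive = the rest.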

Target: Protein S100-A4 (Homo sapiens) (UniProt P26447)
Test: human S100A4 peptide interaction inhibition curves – biochemical, fluorescence polarization, cherry-picked hits, dose response (AID 687001)
Conditions: FP, S100A4/TAMRA-myosin IIA peptide binding; series mostly up to 11 µM

Chain of Protein S100-A4 (Homo sapiens) (P26447 whole entry, looked up): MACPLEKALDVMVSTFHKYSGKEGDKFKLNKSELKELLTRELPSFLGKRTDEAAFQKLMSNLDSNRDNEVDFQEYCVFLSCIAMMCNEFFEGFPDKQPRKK

Row | SMILES | outcome
1 | O=C(NNC(=O)c1ccccc1F)c1cccc(-n2cccc2)c1 | inactive
2 | CCCC(=O)Nc1ccc2c(c1)OC[C@@H](C)N(Cc1ccncc1)C[C@H](C)[C@H](OC)CN(C)C2=O | inactive
3 | Cc1cccc(C)c1NC(=O)CN1CCN(c2ccc(C(F)(F)F)cn2)CC1 | inactive
4 | COCC(=O)N(C)C[C@H]1Oc2cc(C#CCN(C)C)ccc2S(=O)(=O)N([C@@H](C)CO)C[C@H]1C | inactive
5 | CCCCNC(=O)CNC(=S)N(CCCN1CCOCC1)Cc1cccs1 | inactive
6 | O=C1CNC[C@H]2[C@@H](c3ccc(C#CC4CCCC4)cc3)[C@@H](CO)N12 | inactive
7 | CCCc1cc(=O)[nH]c(SCC(=O)N2CCc3ccccc32)n1 | inactive
8 | O=C(C[C@@H]1C[C@H]2c3cc(NC(=O)NC4CCCC4)ccc3O[C@H]2[C@H](CO)O1)NCCc1ccccc1 | inactive
9 | Cc1[nH]c(C)c(S(=O)(=O)N2CCN(c3ccccc3F)CC2)c1C(=O)N1CCCCC1 | inactive
10 | CCCC(=O)Nc1ccc(C=C(C(C)=O)C(C)=O)cc1 | inactive
11 | Cc1ccc(OC(=O)N(C)C[C@@H]2OCc3cn(nn3)CCCC(=O)N([C@H](C)CO)C[C@H]2C)cc1 | inactive
12 | O=C1N[C@@H](Cc2ccccc2)COC(=O)[C@@H](Cc2ccc(F)cc2)CC/C=C/C[C@H]1CC(=O)N(CCO)Cc1ccccc1 | inactive
13 | CCCCCn1c(C)c(CC(=O)Nc2ccc(Oc3cccnc3)c(C)c2)c2ccccc21 | inactive
14 | CCOc1cc(/C=C2\CCCc3c2nc2ccccc2c3C(=O)O)ccc1OC | inactive
15 | COc1cc(/C=C2\SC(=S)N(NC(=O)c3ccccc3OC)C2=O)ccc1O | inactive
16 | O=C(c1ccncc1)N1C[C@@H]2[C@H](c3ccccc31)[C@@H](CO)N2C(=O)CN1CCOCC1 | inactive
17 | O=C(O)COCC(=O)Nc1ccc(-n2nc(C(F)(F)F)cc2-c2cccs2)cc1 | inactive
18 | CN(C(=O)COC(=O)/C=C/c1ccc2c(c1)OCO2)c1c(N)n(Cc2ccccc2)c(=O)[nH]c1=O | inactive
19 | CCN(CC(=O)Nc1ccccc1C(F)(F)F)C(=O)c1ccc(NC(=O)c2cccs2)cc1 | inactive
20 | O=C(CSc1ncnc2c1nnn2Cc1ccc(F)cc1)NCC1CCCO1 (stereo not drawn) | inactive
21 | O=C(c1ccccc1)N1CC2(C1)[C@H](c1ccccc1)[C@@H](CO)N2Cc1ccccn1 | inactive
22 | O=C(CCN1CCCCC1)N[C@H]1CC[C@H](CCn2cc(-c3ccccc3)nn2)O[C@@H]1CO | inactive
23 | CC(C)c1ccc(/C=N/n2c(COc3ccccc3)n[nH]c2=S)cc1 | inactive
